# Experimental data published in PubChem BioAssay (EPA / NIEHS).
# The source made the active and inactive calls. The calls were made as follows: active = hit-call score of the fitted dose curve at least 0.9, where 1 is the maximum; inactive = score below 0.9.
# Experiment: APR_HepG2_p53Act_24hr: Apredica 24-hour HepG2 Assay for p53 Activation (AID 2282913)
# Conditions: high-content imaging, actives raise or lower the signal
# Method: APR_HepG2_24hr is a cell-based, multiplexed-readout assay that uses HepG2, a human liver cell line, with measurements taken at 24 hours after chemical dosing in a 384-well plate.APR_HepG2_p53Act_24hr is one of 10 assay component(s) measured or calculated from the APR_HepG2_24hr assay. It is designed to make measurements of dna content, a form of viability reporter, as detected with fluorescence intensity signals by HCS Fluorescent Imaging technology.Data from the assay component APR_HepG2_p53Act_24hr was analyzed into 1 assay endpoint. This assay endpoint, APR_HepG2_p53Act_24hr, was analyzed with bidirectional fitting relative to DMSO as the negative control and baseline of activity. Using a type of viability reporter, measures of protein for gain or loss-of-signal activity can be used to understand the signaling at the pathway-level as they relate to the gene TP53. Furthermore, this assay endpoint can be referred to as a primary readout, because this assay has produced multiple assay endpoints where this one serves a signaling function. To generalize the intended target to other relatable targets, this assay endpoint is annotated to the dna binding intended target family, where the subfamily is tumor suppressor.
# Cells were treated with dimethyl sulfoxide (DMSO) as a solvent control at a final concentration of 0.5% v/v or with compounds in DMSO with a resulting final DMSO concentration of 0.5% v/v. Compound treatment was done at concentrations of 0.39, 0.78, 1.56, 3.12, 6.24, 12.5, 25, 50, 100, and 200 uM in duplicate on each plate. Cells were treated with compounds for 1, 24, or 72 hr. Carbonyl […] m-chloro-phenylhydrazone (CCCP) and taxol were used as positive controls for mitochondrial function and cytoskeletal stability, respectively; DMSO served as the negative control for this experiment. Cells were fixed by the direct addition of 50 uL formaldehyde in Hank's Balanced Salt Solution (HBSS) to a final concentration of 3.7%. After incubation in the fixation medium for 30 min at room temperature (293-298 K), cells were rinsed twice with HBSS and treated with cell permeabilization buffer (16 uL of 0.5% Triton X-100) for 10 min at room temperature (293-298 K) before labeling. For mitochondrial membrane potential and mitochondrial measurements, pre-fixed cells were incubated with 50 uL of MitoTracker Red CMXRos (Invitrogen) at a concentration of 250 nM for 30 min before fixation. In the remaining cases, post-fixed cells were labeled by incubation with a multiplexed mixture of primary antibodies in HBSS for 60 min at room temperature (293-298 K) to detect immunoreactivity of c-Jun (1:500), phospho-histone H3 (1:100), phospho-histone H2A.x (1:200), p53 (1:400), alpha-tubulin (1:200) and Hoechst 33342 (2 ug/mL). Cells were labeled for multiplexed imaging on two separate plates: a) Hoechst 33342, MitoTracker Red, phospho-histone H3, and alpha-tubulin, and b) Hoechst 33342, phospho-histone H2A.x, and c-Jun. A final rinse with HBSS (50 uL) was performed before analysis. The primary and secondary antibodies for the proteins were phospho-histone H3 (rabbit anti-phospho-histone H3 and FITC-donkey anti-rabbit IgG), phospho-histone H2A.x (mouse anti-phospho-histone H2A.x and FITC-donkey anti-mouse IgG), c-Jun (rabbit anti-phospho-c-Jun and Cy3-donkey anti-rabbit IgG), p53 (sheep anti-p53 and Cy5-donkey anti-sheep IgG), alpha-tubulin (mouse anti-alpha-tubulin and Cy5-donkey anti-mouse IgG). These antibodies are available as the CellCiphr HepG2 assay kit (Millipore).Digital images of each well were captured using a Cellomics ArrayScan VTI (Thermo Scientific Cellomics) (0.8 NA objective, 0.63x optical coupler, and XF-93 filter set) at 20x magnification. The images were acquired using the autofocus feature of the ArrayScan instrument, which entails the following steps. First, the camera focuses on channel 1 (Hoechst 33342), where nuclei are identified. Second, a Z offset of 1 um is used for capturing mitochondria (MitoTracker Red). […]
Structure (SMILES),outcome,AC50
Cc1ccc(C(C)C)cc1,inactive,
Oc1ccccc1,inactive,
CCCCCCCCCCCC[N+](C)(C)C,,49.5 µM (active)
Cc1cccc2ccccc12,inactive,
OC12N=C(c3ccccc3)SC1Cc1cc(Cl)ccc12 (stereo not given),inactive,
CCN(CC)C(=O)c1cc(S(=O)(=O)Cc2ccccc2)c(N2CCC(c3ccccc3)CC2)cc1N(CC)CCN(C)C,,18.6 µM (active)
O=C1c2ccccc2C(=O)N1CCc1noc(-c2ccc(CN3CCCCCC3)s2)n1,inactive,
O=C1O[C@H]([C@@H](O)CO)C(O)=C1O,inactive,
COc1cc(C(=O)NC2CCN(C)CC2)ccc1Nc1ncc2c(n1)N(C1CCCC1)CC(F)(F)C(=O)N2C,inactive,
Cc1ncc(CO)c(CO)c1O,inactive,
CCCCCc1ccc(N)cc1,inactive,
CC(C)(C)c1cc(/C=C2\SC(N)=NC2=O)cc(C(C)(C)C)c1O,,61.7 µM (active)
O=C1CCC(C2CCCCC2)CC1,inactive,
CC1=CC(=O)/C(=C(/C)O)C(=O)O1,inactive,
Cc1cc(F)ccc1-c1cc(N2CC[C@@H](O)[C@H]2CO)ncc1N(C)C(=O)C(C)(C)c1cc(C(F)(F)F)cc(C(F)(F)F)c1,,94 µM (active)
CC1(C)NC(=O)N(c2ccc([N+](=O)[O-])c(C(F)(F)F)c2)C1=O,inactive,
CCCCCCCCCCCCO,inactive,
CN1C(=O)CC[C@H]1c1cccnc1,inactive,
CC(=O)N1CCN(c2ccc(OC[C@H]3CO[C@](Cn4ccnc4)(c4ccc(Cl)cc4Cl)O3)cc2)CC1,inactive,
OCCO,inactive,

Structure (SMILES),outcome,AC50
Cc1cn([C@H]2C[C@H](N=[N+]=[N-])[C@@H](CO)O2)c(=O)[nH]c1=O,inactive,
O=C(O)Cn1c(=O)n(Cc2ccc(Br)cc2F)c(=O)c2ccc(Cl)cc21,inactive,
CCCCCCCCN(C)CCCCCCCC,inactive,
CC(C)(C)c1csc(-c2cc3cc(OCc4ccccc4CC(=O)O)ccc3o2)n1,inactive,
CCN(Cc1cccnc1)C(=O)c1cccc(Cl)c1[C@]1(C)C(=O)N(Cc2ccc(OC)cc2OC)c2ccc(Cl)cc21,inactive,
O=c1[nH]sc2ccccc12,,29.3 µM (active)
Clc1cc(Cl)c2c(c1)N=C1CCCCCN1C2,inactive,
CCO[Si](CCCNC(N)=O)(OCC)OCC,inactive,
O=C(O)Cc1cc(I)c(Oc2ccc(O)c(I)c2)c(I)c1,inactive,
COc1cccc([C@H](O)C2CCN(CCc3ccc(F)cc3)CC2)c1OC,inactive,
CC(C)(c1cc(Br)c(O)c(Br)c1)c1cc(Br)c(O)c(Br)c1,inactive,
CC[C@@H]1C[C@H](N(Cc2cc(C(F)(F)F)cc(C(F)(F)F)c2)C(C)=O)c2cc(C(F)(F)F)ccc2N1C(=O)OC(C)C,inactive,
CCOC(=O)O[C@H](C)OC(=O)c1ccc2c(c1)cc(C(=O)NC1CCN(C(C)C)CC1)n2Cc1cc(-c2ccc(Cl)s2)on1,,94.5 µM (active)
CC/C(=C(/CC)c1ccc(O)cc1)c1ccc(O)cc1,,33.8 µM (active)
CCCCCCCC[Si](OCC)(OCC)OCC,inactive,
CCCCCCCCCC(=O)O,inactive,
C[C@]12CC[C@@H]3c4ccc(O)cc4CC[C@H]3[C@@H]1CC[C@H]2O,,54.6 µM (active)
CN(C)c1ccc(C(=C2C=CC(=[N+](C)C)C=C2)c2ccc(N(C)C)cc2)cc1,,2.93 µM (active)
CCCCOC(=O)CC(CC(=O)OCCCC)(OC(C)=O)C(=O)OCCCC,,53.9 µM (active)
CC(O)CC(C)(C)O (stereo not given),inactive,
